NPSR antag: neuropeptide S receptor (human) antagonism, cAMP; Potency, µM (doses to about 38.3 µM), inactives show top-dose activity change, negative = inhibition, usual class: inhibitors; AID 1461; CHO-NPSR cells, cAMP TR-FRET, antagonist mode; 220,000 tested, 1% active; active = well fitted curve in the direction sought with a large enough effect; inconclusive = small, poorly fitted or top-dose-only effect, or another doubt; inactive = no such curve, though single readings can be large; an effect the other way counts as inactive or inconclusive; also: potency is read from the fitted curve at half-maximal effect; nearly all actives have a fitted effect of over 50% in size
Sfp inh: Sfp phosphopantetheinyl transferase inhibition | Q9F4F7 | Biochemical Sfp PPTase activity, qHTS | Potency, µM, without a hit: largest response in the series, negative = inhibition, usual class: inhibitors | 310,000 tested, 3.5% active | AID 1490; active = well fitted curve in the direction sought with a large enough effect; inconclusive = small, poorly fitted or top-dose-only effect, or another doubt; inactive = no such curve, though single readings can be large; an effect the other way counts as inactive or inconclusive;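 also: the enzyme is Sfp with the accession as filed and its product quenches rhodamine fluorescence; potency is read from the fitted curve at half-maximal effect; 0% = enzyme reaction without inhibitor and -100% = no enzyme wells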
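Compounds were incubated with enzyme (final 15 nM) for 15 min at room temperature before substrate addition started the reaction. Fluorescence at 525 nm excitation, 598 nm emission was recorded immediately and after 30 minutes.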
KDM4E inh: blocks human JMJD2E demethylase activity | 230,000 tested, 1.6% active | Potency, µM (highest dose often 57.1 µM), inactives show at the highest dose activity change, negative = inhibition, hits mostly inhibitors | JMJD2E catalytic domain, FDH-coupled NADH fluorescence (FDH is formaldehyde dehydrogenase) | B2RXH2;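 also: potency is read from the fitted curve at half-maximal effect; 0% = wells with enzyme and -100% = buffer wells without enzyme; nearly all actives have a fitted effect of over 50% in size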
FBPA coupling cs: coupling enzyme interference in Giardia aldolase counter-screen; activity change, negative = inhibition, % at 58.2 µM, hits read low; coupling enzyme system counterscreen, AmpLite Red fluorescence; 290,000 tested, 0.67% active; in the data active = activity change below about -30%
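Fluorescence at 525 nm excitation and 598 nm emission measured inhibition of the coupled detection system without aldolase. Compounds (at 57.5 uM final) were preincubated 10 min at room temperature with coupling enzyme reagent before a 20 min substrate/AmpLite Red step.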
ALDH1A1 block: blocks purified human ALDH1A1 activity. P00352. Purified ALDH1A1, NADH fluorescence, propionaldehyde substrate. 220,000 tested, 7.3% active. AID 1030. Potency, µM (highest dose often 75.3 µM), for the others: at the highest dose activity, negative = inhibition, hits mostly inhibitors;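 also: potency is read from the fitted curve at half-maximal effect; plate controls were no enzyme wells and a reference inhibitor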
Target sequence (P00352 whole entry, looked up): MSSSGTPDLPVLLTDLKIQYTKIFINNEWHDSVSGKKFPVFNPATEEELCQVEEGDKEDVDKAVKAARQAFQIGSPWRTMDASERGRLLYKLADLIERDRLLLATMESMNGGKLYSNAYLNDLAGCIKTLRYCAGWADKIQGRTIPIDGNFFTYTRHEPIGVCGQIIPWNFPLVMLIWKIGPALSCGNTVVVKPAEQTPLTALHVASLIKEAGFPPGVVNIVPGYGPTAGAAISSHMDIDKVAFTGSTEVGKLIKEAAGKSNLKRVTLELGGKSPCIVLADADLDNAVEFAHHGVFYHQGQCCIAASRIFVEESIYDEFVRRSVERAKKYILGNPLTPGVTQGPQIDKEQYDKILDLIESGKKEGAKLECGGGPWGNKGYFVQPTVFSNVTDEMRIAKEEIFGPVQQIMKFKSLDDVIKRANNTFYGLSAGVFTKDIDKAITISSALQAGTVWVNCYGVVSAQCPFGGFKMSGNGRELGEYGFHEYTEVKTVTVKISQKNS
RGS12 GoLoco inh: inhibitors of human Gai1-RGS12 GoLoco interaction (red fluorophore). P63096. Gai1:RGS12 GoLoco peptide FP, rhodamine, 10 min. Potency, µM (titrated, usually from 61.6 µM), for the others: at the highest dose activity, negative = inhibition, most hits filed as inhibitors. 230,000 tested, 0.44% active; active = well fitted inhibition curve with a large enough effect, not every such curve was filed as active; inactive = no such curve, though single readings can be large or run the other way; also: potency is read from the fitted curve at half-maximal effect; nearly all actives have a fitted effect of over 30% in size
An asterisk follows results filed as active; ! = not active in a repeat; [ ] = remark or other dose. Compounds with a hit are over-represented: about 8.5% of the library has one in this group of screens. Unless noted, calls follow the shape of the dose curve; as a rule, active = well fitted inhibition curve with a large enough effect (not every such curve was filed as active); inconclusive = small, poorly fitted or top-dose-only effect, or another doubt; inactive = no such curve, though single readings can be large or run the other way. Unless noted, % is scaled to controls: 0 for no effect and ±100 for the full control effect.

Results for CN(C)CCCNCC(=O)c1c(-c2ccccc2)n(C)c2ccccc12 ?
Sfp inh: 39.8µM*; FBPA coupling cs: -3.8

What do the screens show for `O=C(CNCc1cccs1)Nc1ccc(N2CCCCCC2)cc1`?
NPSR antag: inconclusive; Sfp inh: -58.8%; KDM4E inh: inconclusive; FBPA coupling cs: -12.3; ALDH1A1 block: 22.4µM*; RGS12 GoLoco inh: -16.8%

What do the screens show for `Cn1c(SCC(=O)Nc2ccc(N3CCOCC3)cc2)nnc1-c1ccco1`?
Sfp inh: 12.6%; FBPA coupling cs: 2.0

What do the screens show for `CCC(C)(C)NC(=O)CN(C(=O)CNS(=O)(=O)c1ccc(F)cc1)c1ccc2c(c1)OCCO2`?
Sfp inh: 4.2%; FBPA coupling cs: 1.4

Results for CCOC(=O)C1=NN(c2ccc([N+](=O)[O-])cc2)CC1C(=O)OC (configuration not stated) ?
NPSR antag: 8.8%[46.1 µM]; Sfp inh: 8.6%; KDM4E inh: -6.1%; FBPA coupling cs: 5.6; ALDH1A1 block: 1.12µM*; RGS12 GoLoco inh: 0.2%

Results for Cc1ccc(C(=O)/C=C/C(=O)O)cc1 ?
NPSR antag: inconclusive; Sfp inh: 12.6µM*; KDM4E inh: -14.3%; FBPA coupling cs: 6.2; ALDH1A1 block: 0.447µM*; RGS12 GoLoco inh: -12.7%

How did CC(=O)Oc1ccc(OC(C)=O)c(SCCCCCN2CCOCC2)c1 do in these assays?
NPSR antag: inconclusive; Sfp inh: 79.4µM*; KDM4E inh: -11.0%; FBPA coupling cs: -14.8; ALDH1A1 block: 3.3%; RGS12 GoLoco inh: -31.1%

How did CCCn1c(=S)[nH]c2cc(OC)c(OC)cc2c1=O do in these assays?
NPSR antag: -3.5%[46.1 µM]; Sfp inh: 1.9%; KDM4E inh: -4.8%; FBPA coupling cs: 0.8; ALDH1A1 block: inconclusive; RGS12 GoLoco inh: -7.1%

What do the screens show for `CC(/C=N/NC(=O)c1sc(N)nc1C)=C\c1ccccc1`?
NPSR antag: -3.0%; Sfp inh: -4.4%; KDM4E inh: inconclusive; FBPA coupling cs: -2.9; ALDH1A1 block: inconclusive; RGS12 GoLoco inh: -1.0%

How did N#CCCN1CCN(C2=NC(=O)C(=C3CCCCC3)S2)CC1 do in these assays?
NPSR antag: 20µM*; Sfp inh: -7.0%; KDM4E inh: -2.0%; FBPA coupling cs: -1.1; ALDH1A1 block: 1.26µM*; RGS12 GoLoco inh: 7.4%

What do the screens show for `CCCOn1c(OCC(C)C)nc2ccccc2c1=O`?
NPSR antag: -18.0%[46.1 µM]; Sfp inh: -6.1%; KDM4E inh: 7.0%; FBPA coupling cs: 4.6; ALDH1A1 block: 22.4µM*; RGS12 GoLoco inh: -4.5%

How did COc1cc(C(=O)Nc2cccc(NC(=O)c3cccs3)c2)cc(OC)c1OC do in these assays?
Sfp inh: 2.4%; FBPA coupling cs: 4.2

Results for CCN1C(=O)C2(C(C(=O)c3cc4ccccc4o3)=C(O)C(=O)N2CCCN(C)C)c2ccccc21 (configuration not stated) ?
NPSR antag: inconclusive; Sfp inh: 32.5%; KDM4E inh: -3.1%; FBPA coupling cs: 1.4; ALDH1A1 block: inconclusive; RGS12 GoLoco inh: 3.4%

What do the screens show for `CC(C)NC(=O)NC(=O)COc1ccc(Br)cc1Br`?
NPSR antag: -16.5%; Sfp inh: -1.5%; KDM4E inh: -6.4%; FBPA coupling cs: 1.2; ALDH1A1 block: 13.5%; RGS12 GoLoco inh: -1.9%

What do the screens show for `Cc1nn(-c2ccccc2)c(C)c1/C=N/N1CCN(c2ccccn2)CC1`?
NPSR antag: -14.8%; Sfp inh: 79.4µM*; KDM4E inh: -2.1%; FBPA coupling cs: 0.8; ALDH1A1 block: 2.2%; RGS12 GoLoco inh: -3.1%

How did CC(=O)Nc1sc2c(c1CN1CCN(c3ccccn3)CC1)CCCC2 do in these assays?
NPSR antag: -26.1%[46.1 µM]; Sfp inh: -4.2%; KDM4E inh: -0.6%; FBPA coupling cs: 0.0; ALDH1A1 block: 22.4µM*; RGS12 GoLoco inh: 3.6%

How did O=C(O)CCc1ccc(-c2ccccc2)n1-c1ccc(C(=O)O)cc1 do in these assays?
Sfp inh: -5.4%; FBPA coupling cs: 8.9

How did CCOC(=O)N1CCN(Cc2nc3c(c(=O)n(C)c(=O)n3C)n2Cc2ccc(F)cc2)CC1 do in these assays?
NPSR antag: -12.7%; Sfp inh: inconclusive; KDM4E inh: -0.5%; FBPA coupling cs: -1.2; ALDH1A1 block: -5.1%; RGS12 GoLoco inh: 4.1%

Results for CC(=O)Nc1ccc(S(=O)(=O)NNc2ccc([N+](=O)[O-])cc2)cc1 ?
Sfp inh: 22.4µM*; FBPA coupling cs: -2.3

How did Nn1c(SCc2c(F)cccc2F)nnc1-c1ccccn1 do in these assays?
NPSR antag: 19.2%; Sfp inh: 15.6%; KDM4E inh: -9.9%; FBPA coupling cs: 0.7; RGS12 GoLoco inh: 5.5%

What do the screens show for `O=C(NCCCN1CCCC1)c1ccc2c(Cl)c3c(nc2c1)CCCC3`?
NPSR antag: -39.5%; Sfp inh: 79.4µM*; KDM4E inh: -17.6%; FBPA coupling cs: -3.3; ALDH1A1 block: -4.5%; RGS12 GoLoco inh: 3.1%

What do the screens show for `S=C=Nc1cccc(NC(=S)NCCCCNC(=S)Nc2cccc(N=C=S)c2)c1`?
Sfp inh: 2.4%; KDM4E inh: 2.1%; FBPA coupling cs: 1.6; ALDH1A1 block: inconclusive; RGS12 GoLoco inh: 6.3%

Results for C=C(C)C(=O)c1cccs1 ?
Sfp inh: -4.7%; KDM4E inh: 4.8%; FBPA coupling cs: 2.6; ALDH1A1 block: -1.8%; RGS12 GoLoco inh: 3.8%

Results for CN=c1scc(-c2ccco2)n1/N=C/c1ccc(O)c(O)c1 ?
NPSR antag: -6.2%; Sfp inh: 50.1µM*; KDM4E inh: 25.1µM*; FBPA coupling cs: -11.6; ALDH1A1 block: 28.2µM*; RGS12 GoLoco inh: 1.5%

What do the screens show for `CC(=O)c1cccc(NC(=S)NC(=O)c2cccc(C)c2)c1`?
NPSR antag: -8.1%; Sfp inh: -4.4%; KDM4E inh: 5.1%; FBPA coupling cs: -0.4; ALDH1A1 block: inconclusive; RGS12 GoLoco inh: 3.5%

What do the screens show for `COc1ccc(Cn2c3nc4ccccc4nc3c3c(=O)n(Cc4ccco4)c(C)nc32)cc1`?
NPSR antag: -24.7%[46.1 µM]; Sfp inh: 7.94µM*; KDM4E inh: inconclusive; FBPA coupling cs: -6.1; ALDH1A1 block: inconclusive; RGS12 GoLoco inh: 45.0%

What do the screens show for `COC(=O)N/N=C/c1sc(N2CCCCC2)nc1-c1cccs1`?
NPSR antag: -36.0%; Sfp inh: 22.4µM*; KDM4E inh: 5.0%; FBPA coupling cs: -21.5; ALDH1A1 block: 25.1µM*; RGS12 GoLoco inh: 106.6%
